The values that follow come from PubChem BioAssay (EPA / NIEHS).

Structures are written as SMILES. Calls of active or inactive are those of the source. How the source made its calls: active means hit-call score of the fitted dose curve at least 0.9, where 1 is the maximum; inactive means score below 0.9.

E-selectin (Homo sapiens), sequence (P16581 whole entry, looked up): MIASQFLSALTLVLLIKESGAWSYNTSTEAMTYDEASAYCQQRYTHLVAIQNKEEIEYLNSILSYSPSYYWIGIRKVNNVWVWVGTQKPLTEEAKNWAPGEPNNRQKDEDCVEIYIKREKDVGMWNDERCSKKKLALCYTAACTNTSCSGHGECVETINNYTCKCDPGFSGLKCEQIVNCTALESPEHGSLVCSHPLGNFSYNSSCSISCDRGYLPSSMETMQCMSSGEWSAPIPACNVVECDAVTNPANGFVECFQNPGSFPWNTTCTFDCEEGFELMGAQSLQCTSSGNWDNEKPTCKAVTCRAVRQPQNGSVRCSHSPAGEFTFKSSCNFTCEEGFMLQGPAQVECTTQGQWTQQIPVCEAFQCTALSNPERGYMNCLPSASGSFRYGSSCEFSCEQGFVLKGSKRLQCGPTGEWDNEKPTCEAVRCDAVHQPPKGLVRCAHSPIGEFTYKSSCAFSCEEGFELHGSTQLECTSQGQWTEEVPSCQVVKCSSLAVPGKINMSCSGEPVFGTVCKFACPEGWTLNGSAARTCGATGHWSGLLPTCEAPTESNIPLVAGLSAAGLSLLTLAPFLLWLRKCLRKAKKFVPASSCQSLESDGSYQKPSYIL

Read-out in the first assay: Monocyte Chemoattractant Protein-1 (MCP1), CCL2 (gene 6347)
The assay is described as follows: BSK_SAg_MCP1: BioMAP Diversity Plus: SAg Assay for Monocyte Chemoattractant Protein-1 (MCP1) Biomarker Activity (AID 2283090). Particulars: primary human HUVEC with PBMC; actives raise or lower the signal. The method in brief:
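MCP-1 levels in the endothelial–PBMC SAg co-culture were quantified by ELISA at 24 h post-dosing; both increases and decreases versus DMSO scored. Cytotoxicity monitored by SRB total protein in parallel cultures.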
Turning to `Cc1ccc2nc3sc(=O)sc3nc2c1`, the outcome was inactive.
`Nc1c(Oc2ccccc2)cc(O)c2c1C(=O)c1ccccc1C2=O`: the AC50 (in general, the concentration at which the activity in the assay is half-maximal) was 0.803 µM (active).
As for `Cc1cc(C)cc(C)c1`, the result was inactive.
Turning to `CCN(CC)C(=O)C(Cl)=C(C)OP(=O)(OC)OC`, the result was inactive.
Turning to `Oc1cccc(-c2ccccc2)c1`, the concentration at half-maximal activity (AC50) was 20 µM (active).
For the compound `[Cl][Sn]([c]1ccccc1)([c]1ccccc1)[c]1ccccc1`, the AC50 is 0.327 µM (active).
For `OCCCCO`, the result was inactive.
`OCCN(CCO)CCO`: the outcome was inactive.
Same read-out and setting: for `CCOC(=O)C(SP(=S)(OC)OC)c1ccccc1` (centres undefined) the value was “inactive”.
As to `OC(Cc1ccccc1Cl)(Cn1cncn1)C1(Cl)CC1` (centres undefined), the outcome was inactive.
Same read-out and setting: then `CCC(C)(C#N)N=NC(C)(C#N)CC` (centres undefined), with “inactive”; and `C[C@]12CC[C@@H](O)C[C@@H]1CC[C@@H]1[C@@H]2CC[C@]2(C)C(=O)CC[C@@H]12`, with “inactive”.
In the case of `Cc1ccccc1OP(=O)(Oc1ccccc1)Oc1ccccc1`, the AC50 was 20 µM (active).
Same read-out and setting: then `Oc1cc(Cl)c(Cl)cc1Cl`, with 32.2 µM (active).
As to `O=C(O)COc1cc(Cl)c(Cl)cc1Cl`, the outcome was inactive.
Consider `Cc1cc(Cl)ccc1OC(C)C(=O)O` (centres undefined), for which the result was inactive.
Same read-out and setting: then `O=C(CCl)NCO`, with “inactive”; and `Clc1cccc(Cl)c1Cl`, with “inactive”.
On the same count and under the same terms, then `Cc1c([N+](=O)[O-])c(C)c([N+](=O)[O-])c(C(C)(C)C)c1[N+](=O)[O-]`, with “inactive”.
With `CC(C)(C)c1cc([N+](=O)[O-])cc(C(C)(C)C)c1O`, the concentration at half-maximal activity (AC50) is 0.458 µM (active).
Same read-out and setting: for `O=C1C=CC(=O)c2ccccc21` the value was 2.39 µM (active).
Take `Clc1cccc(Cl)c1`: the result was inactive.
The same measure, in the same setting: then `O=C(N[C@H]1CN2CCC1CC2)c1ccc2c(c1)OCCO2`, with “inactive”.
The same measure, in the same setting: for `COCC(=O)N(c1c(C)cccc1C)[C@H](C)C(=O)OC` the value was “inactive”.
On to `NC(=O)CCl`, for which the outcome was inactive.
`Oc1ccc(Cc2ccc(O)cc2)cc1`: the result was inactive.
On the same count and under the same terms, for `CCOP(=O)(OCC)OC(=CCl)c1ccc(Cl)cc1Cl` the value was “inactive”; for `CCCCN(CCCC)C(=S)[S-].CCCCN(CCCC)C(=S)[S-].[Ni+2]`, “inactive”.
`O=C(Cc1ccccc1)OCCc1ccccc1`: the outcome was inactive.
For `O=[N+]([O-])c1ccc(Nc2ccccc2)cc1`, the result was inactive.
The same measure, in the same setting: for `COc1ccccc1N` the value was “inactive”.
Same read-out and setting: for `N#Cc1cccnc1` the value was “inactive”.

Read-out in another assay: E-selectin (Homo sapiens) (UniProt P16581)
The assay is described as follows: BSK_SAg_Eselectin: BioMAP Diversity Plus: SAg Assay for Eselectin Biomarker Activity (AID 2283091). Conditions: primary human HUVEC with PBMC; actives raise or lower the signal. The method in brief: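 HUVEC co-cultured with PBMC, compound dosed then read at 24 h; E-selectin measured by ELISA. Activity fitted bidirectionally against DMSO as negative control and baseline.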
For `Cc1ccc2nc3sc(=O)sc3nc2c1`, the AC50 was 8.11 µM (active).
Consider `Nc1c(Oc2ccccc2)cc(O)c2c1C(=O)c1ccccc1C2=O`, for which the AC50 was 0.795 µM (active).
In the case of `Cc1cc(C)cc(C)c1`, the outcome was inactive.
Same read-out and setting: then `CCN(CC)C(=O)C(Cl)=C(C)OP(=O)(OC)OC`, with “inactive”.
For the compound `Oc1cccc(-c2ccccc2)c1`, the concentration at half-maximal activity (AC50) was 33.6 µM (active).
Same read-out and setting: then `[Cl][Sn]([c]1ccccc1)([c]1ccccc1)[c]1ccccc1`, with 0.227 µM (active).
Turning to `OCCCCO`, the result was inactive.
`OCCN(CCO)CCO`: the outcome was inactive.
As to `CCOC(=O)C(SP(=S)(OC)OC)c1ccccc1` (centres undefined), the result was inactive.
For `OC(Cc1ccccc1Cl)(Cn1cncn1)C1(Cl)CC1` (centres undefined), the outcome was inactive.
Same read-out and setting: then `CCC(C)(C#N)N=NC(C)(C#N)CC` (centres undefined), with “inactive”; and `C[C@]12CC[C@@H](O)C[C@@H]1CC[C@@H]1[C@@H]2CC[C@]2(C)C(=O)CC[C@@H]12`, with “inactive”.
Turning to `Cc1ccccc1OP(=O)(Oc1ccccc1)Oc1ccccc1`, the AC50 was 30.9 µM (active).
As for `Oc1cc(Cl)c(Cl)cc1Cl`, the AC50 is 26.5 µM (active).
On to `O=C(O)COc1cc(Cl)c(Cl)cc1Cl`, for which the outcome was inactive.
The same measure, in the same setting: then `Cc1cc(Cl)ccc1OC(C)C(=O)O` (centres undefined), with “inactive”.
For `O=C(CCl)NCO`, the result was inactive.
In the case of `Clc1cccc(Cl)c1Cl`, the result was inactive.
Same read-out and setting: for `Cc1c([N+](=O)[O-])c(C)c([N+](=O)[O-])c(C(C)(C)C)c1[N+](=O)[O-]` the value was “inactive”.
In the case of `CC(C)(C)c1cc([N+](=O)[O-])cc(C(C)(C)C)c1O`, the AC50 was 0.219 µM (active).
The same measure, in the same setting: for `O=C1C=CC(=O)c2ccccc21` the value was 1.12 µM (active).
On to `Clc1cccc(Cl)c1`, for which the outcome was inactive.
On the same count and under the same terms, for `O=C(N[C@H]1CN2CCC1CC2)c1ccc2c(c1)OCCO2` the value was “inactive”; for `COCC(=O)N(c1c(C)cccc1C)[C@H](C)C(=O)OC`, “inactive”; for `NC(=O)CCl`, “inactive”.
Consider `Oc1ccc(Cc2ccc(O)cc2)cc1`, for which the result was inactive.
Turning to `CCOP(=O)(OCC)OC(=CCl)c1ccc(Cl)cc1Cl`, the AC50 is 28.6 µM (active).
As for `CCCCN(CCCC)C(=S)[S-].CCCCN(CCCC)C(=S)[S-].[Ni+2]`, the outcome was inactive.
Take `O=C(Cc1ccccc1)OCCc1ccccc1`: the result was inactive.
The same measure, in the same setting: then `O=[N+]([O-])c1ccc(Nc2ccccc2)cc1`, with “inactive”; and `COc1ccccc1N`, with “inactive”.
The same measure, in the same setting: then `N#Cc1cccnc1`, with “inactive”.
